# HCV inhibitor – inhibitors of hepatitis C virus infection. Huh7.5.1 HCVcc-Cre infection, luciferase reporter, 44 h. Potency, µM (doses to about 41.8 µM), for the others: top-dose activity change, negative = inhibition, most hits filed as inhibitors. 340,000 tested, 3.4% active. AID 651820
#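 A cell-based infection assay in which seeded cells (1,000 per well) receive test compound after 4 h, are inoculated with HCVcc-Cre at approximately 0.5 moi, and are incubated 44 h before luminescence detection.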
# AmpC inh no detg – AmpC beta-lactamase inhibition without detergent | P00811 | 330,000 tested, 0.52% active | AmpC nitrocefin hydrolysis, absorbance 480 nm, 0.0001% Triton | Potency, µM (series often up to 57.1 µM), inactives show top-dose activity change, negative = inhibition, usual class: inhibitors;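 note: plate controls were no compound for no effect and no enzyme for full effect; nearly all actives have a fitted effect of over 20% in size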
# Target sequence (P00811 whole entry, looked up): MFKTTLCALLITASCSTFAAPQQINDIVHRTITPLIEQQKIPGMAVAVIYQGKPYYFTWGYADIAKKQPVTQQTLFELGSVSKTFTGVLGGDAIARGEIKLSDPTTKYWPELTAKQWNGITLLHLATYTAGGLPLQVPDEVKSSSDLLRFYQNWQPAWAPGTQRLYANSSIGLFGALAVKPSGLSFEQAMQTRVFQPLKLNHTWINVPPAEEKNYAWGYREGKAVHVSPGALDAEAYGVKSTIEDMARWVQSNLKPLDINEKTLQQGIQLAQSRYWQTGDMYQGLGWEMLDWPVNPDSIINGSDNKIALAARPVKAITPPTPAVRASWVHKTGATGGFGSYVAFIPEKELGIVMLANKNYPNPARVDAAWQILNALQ
#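 20 mM phosphate pH 7.0 + 0.01% (detergent screen) or 0.0001% Triton X-100; 5.3 nM AmpC reagent; cpd preinc 15 min RT; nitrocefin (800 uM stock) to start; A480 q20 s × 4 min; Activity was normalised to no-enzyme and no-compound control wells.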
# Pf growth 48h – P. falciparum growth inhibition at 48 hours (one generation); P. falciparum luciferase growth in erythrocytes, 48 h; Potency, µM (series often up to 28.7 µM), for inactives: top-dose activity change, negative = inhibition, most hits filed as inhibitors; 310,000 tested, 5.9% active; AID 504832
#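 Here the parasites carry a stable luciferase gene and grow inside erythrocytes in Albumax-based RPMI medium with compound for one erythrocytic cycle. Activity is scored as loss of luminescent signal.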
# AmpC detergent – AmpC beta-lactamase inhibition with detergent present; P00811; AmpC hydrolysis of nitrocefin, absorbance 480 nm, 0.01% Triton; Potency, µM (top dose mostly 114 µM), for the others: top-dose activity change, negative = inhibition, usual class: inhibitors; 370,000 tested, 0.041% active; AID 485294;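 note: 0% = no-compound wells and -100% = no-enzyme wells; nearly all actives have a fitted effect of over 25% in size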
#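 20 mM phosphate pH 7.0 + 0.01% (detergent screen) or 0.0001% Triton X-100; 5.3 nM AmpC reagent; cpd preinc 15 min RT; nitrocefin (800 uM stock) to start; A480 q20 s × 4 min; Activity was normalised to no-enzyme and no-compound control wells.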
# AMA1 RON2 block – inhibitors of Plasmodium falciparum AMA1-RON2 interaction; Potency, µM (highest dose often 58.2 µM), for the others: top-dose activity change, negative = inhibition, most hits filed as inhibitors; AlphaScreen AMA1-biotinylated RON2 peptide binding; 360,000 tested, 0.2% active; AID 720542;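 note: 0% = vehicle wells and -100% = peptide control; nearly all actives have a fitted effect of over 45% in size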
#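 AMA1 (3D7) with his tag at 25 nM final met compounds first, then biotinylated RON2 peptide at 25 nM; detection used donor plus acceptor beads, 10 µg/mL apiece, read by AlphaScreen after 30 min at room temperature.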
# Pf growth 96h – inhibits malaria parasite growth, 96 h; P. falciparum luciferase reporter growth, 96 h; Potency, µM (titrated, usually from 28.7 µM), inactives show at the highest dose activity change, negative = inhibition, hits mostly inhibitors; 320,000 tested, 6.9% active; AID 504834
#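 Plates of compound plus infected erythrocytes (2% hematocrit, 0.05% parasitemia final) incubate 96 hours, 37 C, 5% CO2. Detection reagent added; reduced luminescence from the parasites' luciferase reporter flags inhibition.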
# * = called active by the depositor; i = inactive; u = inconclusive; x = no result shown; [ ] = another dose, or the depositor's remark. Most compounds without a hit are left out; they make up all but 11% or so of the library. Calls come from the whole dose curve; as a rule, active = well fitted curve in the direction sought with a large enough effect; inconclusive = small, poorly fitted or top-dose-only effect, or another doubt; inactive = no such curve, though single readings can be large; an effect the other way counts as inactive or inconclusive. Unless noted, % is set by controls: 0 for no effect and ±100 for the full control effect; potency is the fitted concentration of half-maximal effect.
SMILES,HCV inhibitor,AmpC inh no detg,Pf growth 48h,AmpC detergent,AMA1 RON2 block,Pf growth 96h
O=[N+]([O-])c1ccccc1Sc1nccn1Cc1ccccc1,u,0%,7%,-5%,-3%,3.3µM*
CCOc1cc(CNCc2cc(OC)cc(OC)c2)ccc1OC,0.56µM*,-12%,0%,-10%,-6%,u
O=C(CCc1ccccc1)Nc1ccc(S(=O)(=O)N2CCCC2)cc1,1%,-31%,u,-8%,0%,8.3µM*
CC1=Nc2ccc(Br)cc2C(c2ccccc2)N1CC(=O)NN (stereo unspecified),16%,24%,u,-6%,-17%,8%
COc1ccc(NC(=O)c2n[nH]c(=O)c3ccccc23)cc1S(=O)(=O)N1CCCCC1,11µM*,-58%,u,-7%,-7%,u
Cn1c(C(=O)Nc2ccc(OC(F)(F)F)cc2)cc2c(=O)n3ccccc3nc21,x,x,x,8%,x,x
CC(C)OC(=O)c1sc2nc(-c3ccccc3)ccc2c1N,6%,78%,192%,u,40%,345%
CC1=C(C(=O)OCc2ccc3c(c2)OCO3)C(c2cccc([N+](=O)[O-])c2)NC(=O)N1 (stereo unspecified),11µM*,-26%,5%,-4%,-5%,31%
Cc1cccc(CN2CCN(C(c3ccccc3)c3ccc(Cl)cc3)CC2)c1 (stereo unspecified),u,-11%,u,-8%,12%,9.3µM*
O=C(NCC1CCN(C(=O)c2ccc([N+](=O)[O-])cc2)CC1)C(=O)Nc1ccccc1,-14%,-19%,3%,u,10%,15µM*
Cc1noc(/C=C/c2ccco2)c1S(=O)(=O)N1CCC(C(=O)NC(C)c2ccccc2)CC1 (stereo unspecified),u,-3%,x,-11%,3%,u
Cc1cc(Nc2ccccc2)n(-c2nc3ccccc3[nH]2)n1,5µM*,u,u,-9%,-11%,x
Cc1ccc(-c2nn(-c3ccccc3)cc2/C=C(\C#N)c2cccc(C#N)c2)o1,u,-29%,12µM*,-14%,11%,x
O=C(NNc1nc(-c2ccc(F)cc2)cs1)c1ccccc1,u,-7%,5.2µM*,-1%,32%,8.3µM*
COc1cc(NC(=O)CSc2nc3cc(C)ccc3cc2C)c(C(=O)O)cc1OC,9%,-27%,14%,5%,8%,9.3µM*
Cc1cccc(-n2c(=O)c3c4c(sc3n3cnnc23)CCCC4)c1,x,x,x,13%,x,x
COc1ccc(NC(=O)c2oc3ccc(S(=O)(=O)N4CCCCC4)cc3c2C)cc1,x,x,x,1%,x,x
COC(=O)c1ccc(OCC(O)CN(CC(C)C)CC(C)C)cc1 (stereo unspecified),3%,-4%,13µM*,-9%,2%,u
C=CC#CC[N+]1(CC#Cc2ccccc2)CCOCC1,36%,39%,5.9µM*,-4%,u,4.1µM*
COc1ccc(Cl)cc1S(=O)(=O)NCCCn1ccnc1,15%,-5%,33%,u,-7%,i
N=c1n(CCN2CCCCC2)c2ccccc2n1CC(=O)c1cccs1,u,-5%,12µM*,-5%,1%,10µM*
CCOC(=O)C[n+]1ccc2c([nH]c3ccccc32)c1C,-5%,-28%,-21%,-19%,-9%,10µM*
Cc1cccc(NC(=O)c2ccc(N(Cc3ccccc3)S(C)(=O)=O)cc2)c1,x,x,x,3%,x,x
Nc1c(-c2ccc(Cl)cc2)cnn1-c1ccccc1,-13%,-14%,10%[0.00184 µM],1%,12%,207%
O=C(COC(=O)c1cc[n+]([O-])cc1)Nc1cccc(Cl)c1Cl,22%,-6%,12µM*,-18%,-16%,17%
SMILES,HCV inhibitor,AmpC inh no detg,Pf growth 48h,AmpC detergent,AMA1 RON2 block,Pf growth 96h
COc1ccc2c(c1OC)C(=O)OC2Nc1nc(-c2ccc(-c3ccccc3)cc2)cs1 (stereo unspecified),8.9µM*,-48%,425%,-5%,-8%,i
CCOc1ccc2nc(NC(=O)c3cc(=O)c4ccc(C)cc4o3)sc2c1,x,x,x,-5%,x,x
S=C(NCc1ccco1)Nc1ccc(Cl)c(Cl)c1,-26%,-26%,21%,-2%,1%,51%
CC(=O)c1cccc(OCC(O)CNCCc2ccc(Cl)cc2)c1 (stereo unspecified),-16%,-1%,-23%[0.00184 µM],-2%,-27%,15%
Cc1cc(C)cc(NC(=O)Nc2ccc(N3CCCCC3)cc2)c1,-23%,16µM*,86%,7%,-8%,37%
CCN(CC)CC(O)CN1c2ccccc2Sc2ccccc21 (stereo unspecified),22µM*,17%,-4%,3%,-13%,u
CCCCCNC(=O)c1c[nH]c2ccc(S(=O)(=O)N3CCC(C)CC3)cc2c1=O,x,x,x,3%,x,x
CCCc1ccc(OCC(=O)Nc2sc3c(c2C(=O)OCC)CCC(C(C)(C)C)C3)cc1 (stereo unspecified),x,x,x,1%,x,x
Cc1ccc(NC(=O)C2CCCN(S(=O)(=O)c3cccc4cccnc34)C2)c(C)c1 (stereo unspecified),x,x,x,10%,x,x
CC(=O)c1cccc(OCC(=O)Nc2cc(Cl)ccc2-n2cncn2)c1,u,-3%,64%,-9%,4%,38%
Cc1cc(Cl)ccc1NC(=O)CN(c1ccccc1Br)S(C)(=O)=O,x,x,x,8%,x,x
CCOC(=O)Cc1nnc(Nc2ccc(C)cc2C)c2ccccc12,3%,-26%,2%,-1%,15%,4.7µM*
CC(=O)c1ccc(NC(=S)NC(C)c2ccc(Cl)cc2Cl)cc1 (stereo unspecified),-8%,-34%[11.4 µM],2.3µM*,u,4%,u
O=C(NCCc1ccccc1)c1ccc(NC(=O)C2CCC2)cc1,0.63µM*,x,x,x,8%,x
CCOC(=O)C(CC)Sc1nnc2[nH]c(=O)cc(C)n12 (stereo unspecified),x,x,x,-6%,x,x
OCCCc1nc2n(n1)C(c1ccccc1)C=C(c1ccc(F)cc1)N2 (stereo unspecified),11µM*,45%,u,3%,12%,-13%
O=[N+]([O-])c1cccc(S(=O)(=O)c2ccc(N3CCCCC3)c([N+](=O)[O-])c2)c1,8.9µM*,-44%,-26%,-5%,-30%,-5%
